Giardia FBPA inh-1: qHTS Assay for Inhibitors of Fructose-1,6-bisphosphate Aldolase from Giardia Lamblia; A8B2U2; purified Giardia FBPA; Potency, µM (doses to about 59.6 µM), for the others: at the highest dose activity, negative = inhibition, actives largely listed as inhibitors; hit rate 0.71% among 290,000; note: potency is the fitted concentration of half-maximal effect; % is set by controls: 0 for no effect and ±100 for the full control effect; nearly all actives have a fitted effect of over 55% in size
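Giardia FBPA (40 nM reagent) was preincubated 10 min at RT with compound (up to 57.5 uM final), then substrate plus GAPDH/TPI/NAD/arsenate coupling system with diaphorase/resazurin was added; resorufin fluorescence (525/598 nm) was read after 20 min.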
Sm TGR inh: qHTS Assay for the Inhibitors of Schistosoma Mansoni Peroxiredoxins | Schistosoma mansoni thioredoxin glutathione reductase (TGR), Q962Y6 | purified TGR, DTNB reduction, TNB absorbance 405 nm | Potency, µM (titrated, usually from 114 µM), for inactives: at the highest dose activity change, negative = inhibition, usual class: inhibitors | hit rate 3% among 360,000 | AID 485364, 2010; note: potency is the fitted concentration of half-maximal effect; % is set by controls: 0 for no effect and ±100 for the full control effect; nearly all actives have a fitted effect of over 60% in size
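Kinetic colorimetric format: TGR-catalysed, NADPH-driven DTNB reduction monitored via TNB absorbance. Enzyme dispensed at 20 nM; compound exposure 15 min at room temperature before reaction start.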
CHX counter: Cycloheximide Counterscreen for Small Molecule Inhibitors of Shiga Toxin; cell reporter, cycloheximide protein synthesis inhibition counterscreen; max response, %; hit rate 12% among 300,000; in the data active = max response mostly above about 13%, no sharp cut-off; inactive = mostly below about 14%; note: read at 38.3 µM for the half of the compounds with a filed dose; 0% is about no effect
Shiga inhibitor: A qHTS for Small Molecule Inhibitors of Shiga Toxin. Vero cells, Shiga toxin protein synthesis inhibition reporter. inhibition, % at 38.7 µM. hit rate 9.2% among 290,000. AID 2315, 2010; in the data active = inhibition mostly above about 28%, no sharp cut-off; inactive = mostly below about 43%; note: 0% is about no effect
Tb PYK inh: qHTS of Trypanosoma Brucei Inhibitors | TbPYK enzyme, Kinase-Glo Plus ATP luminescence, 45 min | Potency, µM (highest dose often 76.8 µM), without a hit: top-dose activity, negative = inhibition, actives largely listed as inhibitors | hit rate 0.12% among 410,000 | AID 624173, 2012; note: potency is the fitted concentration of half-maximal effect; % is set by controls: 0 for no effect and ±100 for the full control effect; nearly all actives have a fitted effect of over 50% in size
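Activity of T. brucei pyruvate kinase was followed by Kinase-Glo Plus luminescence after the enzyme reacted 45 min at room temperature with 130 uM ADP (final) and substrate. Test compounds were added before ADP at multiple concentrations.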
LmPK inh: qHTS Assay for Inhibitors of Leishmania Mexicana Pyruvate Kinase (LmPK); AID 1721, 2009; Potency, µM (top dose mostly 57.5 µM), without a hit: top-dose activity change, negative = inhibition, hits mostly inhibitors; purified LmPK, Kinase-Glo ATP luminescence, 1 h; hit rate 0.37% among 290,000; note: potency is the fitted concentration of half-maximal effect; % is set by controls: 0 for no effect and ±100 for the full control effect
Target sequence (Q27686 whole entry, looked up): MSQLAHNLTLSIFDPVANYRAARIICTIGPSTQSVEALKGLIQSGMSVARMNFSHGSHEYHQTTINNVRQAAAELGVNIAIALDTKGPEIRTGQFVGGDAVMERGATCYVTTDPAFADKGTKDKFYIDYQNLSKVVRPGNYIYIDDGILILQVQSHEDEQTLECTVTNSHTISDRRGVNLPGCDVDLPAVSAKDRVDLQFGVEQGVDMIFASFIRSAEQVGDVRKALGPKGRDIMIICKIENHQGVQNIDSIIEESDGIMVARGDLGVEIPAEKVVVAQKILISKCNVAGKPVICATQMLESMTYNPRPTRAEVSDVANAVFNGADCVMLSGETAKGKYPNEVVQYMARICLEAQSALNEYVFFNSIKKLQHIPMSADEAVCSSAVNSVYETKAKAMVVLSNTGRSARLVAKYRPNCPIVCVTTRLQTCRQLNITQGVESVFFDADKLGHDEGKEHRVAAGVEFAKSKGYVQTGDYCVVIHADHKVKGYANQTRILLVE
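Purified LmPK (0.1 nM) converted ADP (0.1 mM) to ATP with PEP (0.5 mM) in imidazole buffer pH 7.2 with KCl and MgCl2, 1 h at room temperature. ATP was read by Kinase-Glo luminescence; data normalized to uninhibited and no-enzyme controls.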
Giardia growth: qHTS Assay for Inhibitors of Fructose-1,6-bisphosphate Aldolase from Giardia Lamblia: Giardia lamblia growth inhibition. Giardia lamblia trophozoite growth inhibition. hit rate 5% among 1,500. shares compounds with Giardia FBPA inh-1. Potency, µM (highest dose often 57.5 µM), for inactives: at the highest dose activity change, negative = inhibition, hits mostly inhibitors;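 note: potency is the fitted concentration of half-maximal effect; trophozoites exposed to compound for 48 h at 37 °C; % is set by controls: 0 for no effect and ±100 for the full control effect; nearly all actives have a fitted effect of over 70% in size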
Mammal cell tox: qHTS Assay for Inhibitors of Fructose-1,6-bisphosphate Aldolase from Giardia Lamblia: Mammalian cellular toxicity; Potency, µM (titrated, usually from 57.5 µM), inactives show at the highest dose viability change, negative = toxicity, actives largely listed as inhibitors; AID 2786, 2010; shares compounds with Giardia FBPA inh-1; hit rate 4% among 1,500; mammalian cell viability counter-screen, qHTS;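 note: Chinese hamster ovary cells used as mammalian cytotoxicity surrogate; viability measured as cellular ATP by luminescence; potency is the fitted concentration of half-maximal effect; compound exposure lasted 48 h before reading; % is set by controls: 0 for no effect and ±100 for the full control effect; nearly all actives have a fitted effect of over 60% in size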
Giardia FBPA inh-2: qHTS Assay for Inhibitors of Fructose-1,6-bisphosphate Aldolase from Giardia Lamblia: Primary screen confirmation; shares compounds with Giardia FBPA inh-1; purified Giardia aldolase enzyme activity, qHTS; Potency, µM (doses to about 57.5 µM), for the others: at the highest dose activity change, negative = inhibition, actives largely listed as inhibitors; hit rate 5% among 1,500; AID 2787, 2010; note: potency is the fitted concentration of half-maximal effect; % is set by controls: 0 for no effect and ±100 for the full control effect; nearly all actives have a fitted effect of over 45% in size
Rabbit FBPA inh: qHTS Assay for Inhibitors of Fructose-1,6-bisphosphate Aldolase from Giardia Lamblia: Rabbit FBPA Selectivity; shares compounds with Giardia FBPA inh-1; Rabbit muscle FBPA enzyme inhibition, selectivity counter-screen; Potency, µM (top dose mostly 57.5 µM), without a hit: at the highest dose activity, negative = inhibition, actives largely listed as inhibitors; hit rate 4% among 1,500; AID 2794, 2010; note: potency is the fitted concentration of half-maximal effect; % is set by controls: 0 for no effect and ±100 for the full control effect; nearly all actives have a fitted effect of over 60% in size
GAPDH counter: qHTS Assay for Inhibitors of Fructose-1,6-bisphosphate Aldolase from Giardia Lamblia: Coupling assay counterscreen confirmation; shares compounds with Giardia FBPA inh-1; GAPDH coupling enzyme counterscreen, biochemical, qHTS; Potency, µM (top dose mostly 57.5 µM), for the others: at the highest dose activity change, negative = inhibition, hits mostly inhibitors; hit rate 6% among 1,500; note: potency is the fitted concentration of half-maximal effect; % is set by controls: 0 for no effect and ±100 for the full control effect; nearly all actives have a fitted effect of over 55% in size
* marks the source's active call; other numbers are inactive results; ? = inconclusive; . = no result shown; [ ] = dose if it differs, or a comment. The full list was thinned out, with hits kept by preference. Unless noted, calls come from the whole dose curve; as a rule, active = well fitted curve in the direction sought with a large enough effect; inconclusive = small, poorly fitted or top-dose-only effect, or another doubt; inactive = no such curve, though single readings can be large; an effect the other way counts as inactive or inconclusive.

SMILES	Giardia FBPA inh-1	Sm TGR inh	CHX counter	Shiga inhibitor	Tb PYK inh	LmPK inh	Giardia growth	Mammal cell tox	Giardia FBPA inh-2	Rabbit FBPA inh	GAPDH counter
Cc1cccnc1NC(=S)NC(=O)c1cccs1	20µM*	66%	59*	191*	-13%	-21%	0%[10.4 µM]	32µM*	-1%	6%	15%
Cc1ccsc1C1C(C#N)=C(N)OC2=C1C(=O)CCC2 (stereo not drawn)	18µM*	-2%[57.1 µM]	2	12	-4%	-6%	37%	17%	-27%	-30%	?
CCCCCOC(=O)C1=C(C)NC(=O)NC1c1ccc2c(c1)OCO2 (stereo not drawn)	-3%	4%	-3	.	-3%	-3%	.	.	.	.	.
Cc1ccc(NNC(N)=S)cc1Cl	18µM*	40µM*	-3	-5	-9%	-2%	-22%	13%	-6%	3%	-6%
c1ccc2c(CSc3nnc(-c4ccncc4)o3)cccc2c1	0%	-19%	1	-7	-11%	-3%	.	.	.	.	.
COc1ccccc1CNC(=O)COC(=O)c1cccc(-n2cnnn2)c1	.	-4%	.	.	-3%	.	.	.	.	.	.
O=C(CC1C(=O)OCC2CCCCN21)Nc1ccccc1C(F)(F)F (stereo not drawn)	22µM*	?	1	18	-17%	2%	54%	23%	5%	0%	13%
CCS(=O)(=O)N1Cc2ccccc2CC1C(=O)Nc1ccc(OC)c(OC)c1 (stereo not drawn)	-2%	-24%	-3	-9	9%	3%	.	.	.	.	.
COC(=O)Oc1nsnc1N1CCOCC1	14µM*	-7%	-2	-2	-39%	-3%	-28%	10%	-13%	?	?
O=C(Nc1nnc(C2=COCCO2)o1)c1ccc(F)cc1	32µM*	5%	1	26	-5%	4%	?	5%	-7%	-12%	-10%
S=C(Nc1nc2c(s1)CCCC2)NC1CC1	14µM*	2.5µM*	52*	77*	-11%	3%	-13%	3%	3%	2%	2%
Cc1cc(C(=O)Nc2sc3c(c2C#N)CCC(C(C)(C)C)C3)no1 (stereo not drawn)	2%	-2%	1	-1	-3%	20%	.	.	.	.	.
Cc1nnc(SCC(=O)Nc2cc(-c3cc(C)c(C)cc3C)nn2-c2ccccc2)s1	-7%	-5%	-2	10	1%	1%	.	.	.	.	.
Cn1ccnc1-c1nnn(-c2ccc(Cl)c(Cl)c2)n1	.	.	.	.	7%	.	.	.	.	.	.
COc1cccc(NC(=S)Nc2ccc(O)cc2)c1	18µM*	?	32*	79*	-17%	3%	19%	2%	-24%	-15%	-19%
O=C(Nc1ccc(F)cc1F)c1ccco1	4%	0%	17	38	-8%	-12%	.	.	.	.	.
CCc1nnc(N/N=C/c2ccccc2F)n1N	20µM*	1%	10	48	3%	1%	71%	-2%	?	-17%	-2%
CN(C)S(=O)(=O)c1cccc(NC(=S)NC2CCCCC2)c1	-7%	1%	-1	-11	-3%	6%	.	.	.	.	.
c1ccc2[nH]c(SN3CCOCC3)nc2c1	3.5µM*	?	4	-5	.	13%	?	-4%	3%	-21%	?
Cc1ccc(Nc2ncnc3c2cnn3-c2ccccc2)c(C)c1	.	1%	.	.	3%	.	.	.	.	.	.
CC(C)Oc1ccc(C2CC(=O)N(c3ccc(N(C)C)cc3)C2=O)cc1 (stereo not drawn)	-5%	2%	5	-2	13%	0%	.	.	.	.	.
Cc1ccccc1OCC(=O)N/N=C1\CC(=O)CC(C)(C)C1	.	-18%	-1	-19	2%	-12%	.	.	.	.	.
CCN1CCN(CC(=O)Nc2cc3c(cc2C(C)=O)OCO3)CC1	13µM*	-12%	2	-19	17%	4%	-1%[10.4 µM]	13%	-2%	3%	9%
NC(=S)NNc1ccc(Cl)c(Cl)c1	13µM*	2µM*	-3	6	-13%	0%	13%	-10%	-15%	3%	-6%
O=c1cc(CN2CCN(Cc3ccccc3)CC2)c2ccc(O)c(O)c2o1	18µM*	?	-3	8	6%	-2%	-28%	-28%	?	?	-24%
O=C(O)c1cc(-c2cc(C(=O)O)c3ccccc3n2)nc2ccccc12	2.5µM*	-7%	-3	-4	.	1%	-13%[38.3 µM]	-11%	-2%	4%	-6%
Cc1cccc2c(N)c3c(nc12)N(C)CC3	16µM*	-4%	2	5	1%	0%	?	12%	-1%	-6%	8%
CCN1CCc2c(sc(NC(=O)C3CCCCC3)c2C(=O)OC)C1	18µM*	-5%	-4	-5	-2%	-2%	-16%	-11%	5%	13%	6%
